Experimental data published in PubChem BioAssay (NCATS).
Results filed as inconclusive are left out. The source made the active and inactive calls. Calls follow the shape of the dose curve; as a rule, active = well fitted curve in the direction sought with a large enough effect; inconclusive = small, poorly fitted or top-dose-only effect, or another doubt; inactive = no such curve, though single readings can be large; an effect the other way counts as inactive or inconclusive. Where a SMILES comes first, the peptide text is derived from it.

Columns and labels:
[1] = tested on: HACAT; assay: qHTS assay to identify novel small-molecules to repurpose for Merkel cell carcinoma treatment (AID 1296009); conditions: MCC and control cell lines, CellTiter-Glo viability, 72 h; at 44.8 µM (top of the series) unless noted; also: nearly all actives have a fitted effect of over 60% in size
Procedure, shortened: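 qHTS format: cells treated with library compounds in DMSO across 8 (NPC) or 11 (MIPE) concentrations. Readout after 72 hr at 37 degree celsius was CellTiter-Glo luminescence.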

[2] = tested on: C33A; assay: Primary qHTS to identify gynecologic anti-cancer compounds using libraries of approved drugs and bioactive compounds (AID 1345084); conditions: Gynecologic cancer cell panel viability, ATPlite luminescence, 48 h; series mostly up to 57.5 µM; also: % is scaled to controls: 0 for no effect and ±100 for the full control effect; nearly all actives have a fitted effect of over 55% in size
Procedure, shortened: (§1)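 Cells, 1,000 per well, plated 16 h, then exposed 48 h at 37 C to compounds. Viability by ATPlite luminescence after 15 min at room temperature.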

[3] = tested on: CAOV3; assay: as above; conditions: Gynecologic cancer cell panel viability, ATPlite luminescence, 48 h; series mostly up to 57.5 µM
Procedure, shortened: as §1

[4] = tested on: CASKI; assay: as above; conditions: Gynecologic cancer cell panel viability, ATPlite luminescence, 48 h; series mostly up to 57.5 µM
Procedure, shortened: as §1

[5] = tested on: Es-2; assay: as above; conditions: Gynecologic cancer cell panel viability, ATPlite luminescence, 48 h; series mostly up to 57.5 µM
Procedure, shortened: as §1

[6] = tested on: HeLa; assay: as above; conditions: Gynecologic cancer cell panel viability, ATPlite luminescence, 48 h; series mostly up to 57.5 µM
Procedure, shortened: as §1

[7] = tested on: Hek293T; assay: as above; conditions: Gynecologic cancer cell panel viability, ATPlite luminescence, 48 h, control line for the selectivity index; series mostly up to 57.5 µM
Procedure, shortened: as §1

[8] = tested on: JEG-3; assay: as above; conditions: Gynecologic cancer cell panel viability, ATPlite luminescence, 48 h; series mostly up to 57.5 µM
Procedure, shortened: as §1

C=C(CO)C(=O)O[C@H]1C[C@@]23O[C@@H]2CC/C(=C/[C@H]2OC(=O)C(=C)[C@H]12)CO[C@H]3O
inactive: outcome [1] | Potency [2] | Potency [3] | outcome [4] | Potency [5] | Potency [6] | Potency [7] | Potency [8]

N[C@@H](CCNCc1ccc(Cl)cc1)C(=O)N1CCCCC1
inactive: outcome [1] | Potency [2] | Potency [3] | outcome [4] | Potency [5] | Potency [6] | Potency [7] | Potency [8]

CCC[C@H](N[C@@H](C)C(=O)N1[C@H](C(=O)O)C[C@@H]2CCCC[C@@H]21)C(=O)O
inactive: outcome [1] | Potency [2] | Potency [3] | outcome [4] | Potency [5] | Potency [6] | Potency [7] | Potency [8]

CC(C)C1NC(=O)CNC(=O)C2CCCN2C(=O)C(Cc2c[nH]c3ccccc23)NC(=O)CNC(=O)C(Cc2ccc(O)cc2)NC(=O)CNC1=O (stereo unspecified) (cyclo(GVGYGWP); configuration not given here)
inactive: outcome [1] inactive [at 17.4 µM] | Potency [2] | Potency [3] | outcome [4] | Potency [5] | Potency [6] | Potency [7] | Potency [8]

COc1c(C)c(OCC=C(C)C)cc2c1CNC2=O
inactive: outcome [1] | Potency [2] | Potency [3] | outcome [4] | Potency [5] | Potency [6] | Potency [7] | Potency [8]

COC(=O)C1=C[C@@H](O)[C@@H](O)[C@H](O[C@@H]2O[C@H](CO)[C@@H](O)[C@H](O)[C@H]2OC(=O)/C=C/c2ccccc2)C1
inactive: outcome [1] inactive [at 17.4 µM] | Potency [2] | Potency [3] | outcome [4] | Potency [5] | Potency [6] | Potency [7] | Potency [8]

COc1cnc(-n2cnc(C)n2)c2[nH]cc(C(=O)C(=O)N3CCN(C(=O)c4ccccc4)CC3)c12
inactive: outcome [1] | Potency [2] | Potency [3] | outcome [4] | Potency [5] | Potency [6] | Potency [7] | Potency [8]

CC1=C(C)C(=O)OC(C(C)C2C(O)CC3C4C5OC5C5(O)CC(OC6OC(CO)C(OC7OC(C)C(O)C(O)C7O)C(O)C6O)CC(O)C5(C)C4CCC32C)C1 (stereo unspecified)
inactive: outcome [1] inactive [at 17.4 µM] | Potency [2] | Potency [3] | outcome [4] | Potency [5] | Potency [6] | Potency [7] | Potency [8]

COc1cc2c(c(O)c1OC/C=C(\C)CC/C=C(/C)CCC=C(C)C)CN(C(CCC(=O)O)C(=O)O)C2=O (stereo unspecified)
inactive: outcome [1] inactive [at 17.4 µM] | Potency [2] | Potency [3] | outcome [4] | Potency [5] | Potency [6] | Potency [7] | Potency [8]

CCOc1ccc(-c2cc(NC(=O)c3c(F)cccc3F)c(C(=O)O)s2)cc1
inactive: outcome [1] | Potency [2] | Potency [3] | outcome [4] | Potency [5] | Potency [6] | Potency [7] | Potency [8]

C/C=C/C=C/C=C/C(=O)OC1C=C2C(O)OC(=O)[C@]2(O)[C@@]2(C)CCCC(C)(C)[C@H]12 (stereo partly specified)
inactive: outcome [1] inactive [at 17.4 µM] | Potency [2] | Potency [3] | outcome [4] | Potency [5] | Potency [6] | Potency [7] | Potency [8]

C[C@@H](CC[C@@H]1[C@@]2(C)CCCC(C)(C)C2CC[C@@]1(C)O)CC(=O)O (stereo partly specified)
inactive: outcome [1] | Potency [2] | Potency [3] | outcome [4] | Potency [5] | Potency [6] | Potency [7] | Potency [8]

CC1=C2C[C@H]3OC(=O)[C@H](O)[C@@]4(O)[C@@H](C)[C@@H](O)[C@H](O)C([C@@]2(C)[C@H](O)[C@@H](O)C1)[C@@]34C (stereo partly specified)
inactive: outcome [1] | Potency [2] | Potency [3] | outcome [4] | Potency [5] | Potency [6] | Potency [7] | Potency [8]

CC1(C)CC[C@]2(C(=O)OC3OC(CO)C(O)C(O)C3O)CC[C@]3(C)C(=CCC4[C@@]5(C)C[C@@H](O)[C@H](OC6OC(C(=O)O)C(O)C(O)C6O)C(C)(C)C5CC[C@]43C)[C@@H]2C1 (stereo partly specified)
inactive: outcome [1] inactive [at 9.27 µM] | activity change, negative = cytotoxicity [2] 5.49% [at 11.6 µM] | activity change, negative = cytotoxicity [3] -8.39% [at 11.6 µM] | activity change, negative = cytotoxicity [4] 3.29% [at 11.6 µM] | activity change, negative = cytotoxicity [5] -0.905% [at 11.6 µM] | activity change, negative = cytotoxicity [6] 5.76% [at 11.6 µM] | activity change, negative = cytotoxicity [7] -2.17% [at 11.6 µM] | activity change, negative = cytotoxicity [8] 17.5% [at 11.6 µM]

COc1ccc(S(=O)(=O)Nc2nc(-c3cccc([N+](=O)[O-])c3)cs2)cc1OC
inactive: outcome [1] | Potency [2] | Potency [3] | outcome [4] | Potency [5] | Potency [6] | Potency [7] | Potency [8]

O=C(OC(C(F)(F)F)C(F)(F)F)N1CCN(Cc2cccc(Oc3ccccc3)c2)CC1
inactive: outcome [1] | Potency [2] | Potency [3] | outcome [4] | Potency [5] | Potency [6] | Potency [7] | Potency [8]

C=C1CCC2C(C)(C)CC(O)CC2(C)C1CCC(C)CC(=O)O (stereo unspecified)
inactive: outcome [1] | Potency [2] | Potency [3] | outcome [4] | Potency [5] | Potency [6] | Potency [7] | Potency [8]

COc1cc(/C=C/c2ccccc2)c(C(=O)O)c(O)c1CC=C(C)C
inactive: outcome [1] | Potency [2] | Potency [3] | outcome [4] | Potency [5] | Potency [6] | Potency [7] | Potency [8]

Cc1cc(C(=O)N2Cc3cnn(C)c3Nc3ccccc32)ccc1CNC(=O)N1CCN(Cc2cc(O)cc(O)c2)CC1
inactive: outcome [1] | Potency [2] | Potency [3] | outcome [4] | Potency [5] | Potency [6] | Potency [7] | Potency [8]

COC1CC(O[C@H]2CC[C@@]3(C)C(=CC[C@]4(O)C3[C@H](O)[C@@H](O)[C@]3(C)[C@@H]([C@H](C)O)CC[C@@]34O)C2)OC(C)C1OC1CC(OC)C(OC2CC(OC)C(OC3OC(C)C(OC4OC(CO)C(O)C(O)C4O)C(OC)C3O)C(C)O2)C(C)O1 (stereo partly specified)
inactive: outcome [1] inactive [at 9.27 µM] | activity change, negative = cytotoxicity [2] 15.5% [at 11.6 µM] | activity change, negative = cytotoxicity [3] 14.6% [at 11.6 µM] | activity change, negative = cytotoxicity [4] 17.9% [at 11.6 µM] | activity change, negative = cytotoxicity [5] 5.18% [at 11.6 µM] | activity change, negative = cytotoxicity [6] -0.017% [at 11.6 µM] | activity change, negative = cytotoxicity [7] 8.49% [at 11.6 µM] | activity change, negative = cytotoxicity [8] -0.832% [at 11.6 µM]

CC1CC2(O)OC(=O)C3=C2C(CCC3)[C@@]12C[C@@H](c1ccoc1)OC2=O (stereo partly specified)
inactive: outcome [1] | Potency [2] | Potency [3] | outcome [4] | Potency [5] | Potency [6] | Potency [7] | Potency [8]

O=C(O[C@H]1[C@H](Oc2ccc(O)cc2CO)O[C@H](CO)[C@@H](O)[C@@H]1O)c1ccccc1
inactive: outcome [1] inactive [at 17.4 µM] | Potency [2] | Potency [3] | outcome [4] | Potency [5] | Potency [6] | Potency [7] | Potency [8]

C=C1CCC2C(C)(C)CCC[C@]2(C)[C@H]1CC/C(C)=C/C(=O)O (stereo partly specified)
inactive: outcome [1] | Potency [2] | Potency [3] | outcome [4] | Potency [5] | Potency [6] | Potency [7] | Potency [8]

CC(=O)NC(C(=O)OC1CCC(C)(C)C2CC=C3C(=O)OCC3C12C)C(C)C (stereo unspecified)
inactive: outcome [1] | Potency [2] | Potency [3] | outcome [4] | Potency [5] | Potency [6] | Potency [7] | Potency [8]

COc1c2cc(c(O)c1OC)CCCCC(O)CCc1ccc(O)c-2c1 (stereo unspecified)
inactive: outcome [1] | Potency [2] | Potency [3] | outcome [4] | Potency [5] | Potency [6] | Potency [7] | Potency [8]

CC1CC(=O)[C@]2(O)C(C(=O)OCCc3ccc(O)cc3)=CO[C@@H](O[C@@H]3O[C@H](CO)[C@@H](O)[C@H](O)[C@H]3O)[C@H]12 (stereo partly specified)
inactive: outcome [1] inactive [at 17.4 µM] | Potency [2] | Potency [3] | outcome [4] | Potency [5] | Potency [6] | Potency [7] | Potency [8]

C/C=C1/[C@H](O[C@@H]2O[C@H](CO)[C@@H](O)[C@H](O)[C@H]2O)OC=C2C(=O)O[C@@H]3C[C@@H](C(C)CO)[C@H](COC(=O)C[C@H]21)[C@H]3C (stereo partly specified)
inactive: outcome [1] inactive [at 17.4 µM] | Potency [2] | Potency [3] | outcome [4] | Potency [5] | Potency [6] | Potency [7] | Potency [8]

COC(=O)C1=CO[C@@H](O[C@@H]2O[C@H](CO)[C@@H](O)[C@H](O)[C@H]2O)C2C1CC(O)C2C (stereo partly specified)
inactive: outcome [1] | Potency [2] | Potency [3] | outcome [4] | Potency [5] | Potency [6] | Potency [7] | Potency [8]

Cc1c(NC(=O)N2CCOCC2)ccc2c1c1ccccc1n2C(C)C
inactive: outcome [1] | Potency [2] | Potency [3] | outcome [4] | Potency [5] | Potency [6] | Potency [7] | Potency [8]

COc1ccnc2[nH]cc(C(=O)C(=O)N3CCN(C(=O)c4ccccc4)CC3C)c12 (stereo unspecified)
inactive: outcome [1] | Potency [2] | Potency [3] | outcome [4] | Potency [5] | Potency [6] | Potency [7] | Potency [8]

O=C(/C=C/c1ccc(O)cc1)OC[C@@]1(O)C=C[C@@H]2C(C(=O)O)=CO[C@@H](O[C@@H]3O[C@H](CO)[C@@H](O)[C@H](O)[C@H]3O)[C@@H]21
inactive: outcome [1] inactive [at 17.4 µM] | Potency [2] | Potency [3] | outcome [4] | Potency [5] | Potency [6] | Potency [7] | Potency [8]

C=C1CC2C3(C)C(O)CC(=O)C(C)(C)C3C(O)C(OC(C)=O)C2(C)C2C(=O)OC(C)(C(=O)OC)C(=O)C12C (stereo unspecified)
inactive: outcome [1] inactive [at 17.4 µM] | Potency [2] | Potency [3] | outcome [4] | Potency [5] | Potency [6] | Potency [7] | Potency [8]
